Consider 14 molecules from article PMC5540273 (PLoS ONE, 2017).

pKd: −log10 of the molar value. A value given as a limit tells only on which side of the number the result lay.
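Further: kd values determined as follow-up on hits from a single-replicate KINOMEscan panel screen.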

One test deals with PDGFRA.
By pKd is commonly meant the Kd on a negative log10 scale, so that one unit is a factor of ten. Read a high pKd as a low Kd. `Cn1ccc2ncnc(Oc3ccc(NC(=O)Nc4cccnc4)c(Cl)c3)c21`: the pKd was 6.96.

Regarding `Cc1ccc(NC(=O)c2cccc(C#N)c2)cc1-c1ccc(C(=O)Nc2ccncc2)cc1` [GSK1398463], the negative-log Kd (pKd) was 6.77.

Take `O=C(Nc1ccccc1)Nc1ccc(Oc2ccc3nccn3n2)cc1`: the pKd is 7.15.

In a further test the test system is PDGFRB.
Regarding `O=C(Nc1n[nH]c2nc(-c3ccco3)c(Br)cc12)c1ccc(CN2CCCC2)cc1.O=C(O)[C@H](O)[C@@H](O)C(=O)O` [SB-742352], the negative logarithm of the Kd (pKd) is 7.17.

As to `CC(=O)Nc1n[nH]c2ncc(-c3ccccc3)cc12` [SB-548492], the negative-log Kd (pKd) is 6.57.

On to `Cn1ccc2ncnc(Oc3ccc(NC(=O)Nc4cccnc4)c(Cl)c3)c21`, for which the negative-log Kd (pKd) was 7.02.

`COc1cc2c(Nc3cccc(NC(=O)c4ccccc4)c3)ncnc2cc1OCCCN1CCOCC1` [GSK223810] had a pKd of 6.25.

Molecule `COc1ccc(NC(=O)Nc2ccc(C)c(-c3ccc(C(=O)Nc4ccncc4)cc3)c2)cc1` [GSK1398475] had a pKd of 7.32.

Take `Cc1ccc(NC(=O)c2cccc(C#N)c2)cc1-c1ccc(C(=O)Nc2ccncc2)cc1` [GSK1398463]: the pKd was 7.89.

Molecule `O=C(Nc1ccccc1)Nc1ccc(Oc2ccc3nccn3n2)cc1` had a pKd of 7.21.

The next test deals with PDPK1.
Molecule `CSc1ccc(NC2=C(c3ccccc3Cl)C(=O)NC2=O)cc1` [SB-342411] had a pKd of less than 5.00.

Molecule `COc1cc2c(Nc3cccc(NC(=O)c4ccccc4)c3)ncnc2cc1OCCCN1CCOCC1` [GSK223810] showed a pKd of less than 5.00.

Take `Nc1nc(-c2ccc3c(N)n[nH]c3c2)cc(N2CCCCC2)n1` [GSK2228768]: the pKd was 6.27.

With `CC(C)(C)OC(=O)NC1CCCN(c2cc(-c3ccc4c(N)n[nH]c4c3)nc(N)n2)C1` (stereo not drawn) [GSK2286096], the negative logarithm of the Kd (pKd) was 7.43.

In a further test the test system is T1, PIP5K2C.
T1 construct: gene PIP4K2C
Consider `CN1CCC(n2cnc(-c3ccc(F)cc3)c2-c2ccnc(NC3CCNCC3)n2)CC1` [SB-229482], for which the negative-log Kd (pKd) was 6.66.

With `O=C(c1ccc(-c2cc(-c3c[nH]nc3-c3ccccn3)ccn2)cc1)N1CCCC1` [GW792479], the negative-log Kd (pKd) is 7.68.

In turn, `CCc1nc(-c2cccc(C)c2)c(-c2ccnc(NC(=O)c3ccccc3)c2)s1` gave a pKd of 5.39.

`CNc1nccc(-c2c(-c3ccc(F)cc3)ncn2C2CCN(C)CC2)n1` [SB-222903] had a negative logarithm of the Kd (pKd) of 7.41.
